High-throughput results deposited in PubChem BioAssay by National Center for Advancing Translational Sciences (NCATS).
Sampled rows, rich in hits. Any-hit rate of the full collection: about 2.8%.
SNCA expr inhib: Primary qHTS assay for inhibitors of alpha-synuclein gene (SNCA) expression | Potency, µM (titrated, usually from 57.2 µM), for the others: at the highest dose activity change, negative = inhibition, hits mostly inhibitors | HEK-293 SNCA-luciferase knock-in, luminescence, 24 h | 0.17% of 140,000 active | AID 1671194, 2021;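 note: potency is the fitted concentration of half-maximal effect; plate controls were DMSO cells for no effect and cell-free wells for full effect; nearly all actives have a fitted effect of over 45% in size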
IP6K1 inhibitor: Primary qHTS assay for small molecule inhibitors of Inositol hexaphosphate kinase 1 (IP6K1). Inositol hexakisphosphate kinase 1 (Homo sapiens), Q92551. IP6K1 kinase, ADP-Glo luminescence, 2 h; active compounds read low. activity change, % (series mostly up to about 58 µM). 0.81% of 140,000 active. AID 1645851, 2021; in the data active = activity change below about -25%; note: % is set by controls: 0 for no effect and ±100 for the full control effect
Target sequence (Q92551 whole entry, looked up): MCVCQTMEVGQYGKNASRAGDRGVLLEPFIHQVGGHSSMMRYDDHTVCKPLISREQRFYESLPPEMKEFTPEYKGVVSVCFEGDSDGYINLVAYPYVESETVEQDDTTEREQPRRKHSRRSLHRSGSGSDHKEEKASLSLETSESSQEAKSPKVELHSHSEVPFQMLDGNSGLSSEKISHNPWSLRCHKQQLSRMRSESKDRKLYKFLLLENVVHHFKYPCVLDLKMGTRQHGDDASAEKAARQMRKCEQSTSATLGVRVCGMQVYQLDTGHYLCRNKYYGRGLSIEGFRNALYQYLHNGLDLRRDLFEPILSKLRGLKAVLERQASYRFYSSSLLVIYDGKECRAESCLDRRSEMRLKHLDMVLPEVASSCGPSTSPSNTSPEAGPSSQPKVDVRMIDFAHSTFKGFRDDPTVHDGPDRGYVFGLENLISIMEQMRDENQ
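ADP-Glo luminescence measures ADP made by human IP6K1 during a 2 h RT reaction with ATP/IP6 (mix at 1.3 mM/130 uM); top library doses 57.5 and 19.1 uM final.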
KDM5B inh: Primary screen for KDM5B Histone Demethylases FDH-coupled qHTS; Lysine-specific demethylase 5B (Homo sapiens), Q9UGL1; KDM5B demethylase, FDH-coupled NADH fluorescence (FDH is formaldehyde dehydrogenase); Potency, µM (doses to about 57.7 µM), actives largely listed as inhibitors; 2.6% of 220,000 active; AID 1347165, 2019; note: potency is the fitted concentration of half-maximal effect; 0% is about no effect; nearly all actives have a fitted effect of over 70% in size
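Compound dilutions met 200 nM (final) KDM5BΔAP for 10 min at room temperature before substrate addition. The substrate mix held 12.5 µM H3K4me3 with cofactors 25 µM α-ketoglutarate and 50 µM Fe²⁺. NADH signal gain over 30 min defined activity.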
SNCA viab count: GF-AFC viability counterscreen for inhibitors of alpha-synuclein gene (SNCA) expression | HEK-293-SNCA-luc viability, GF-AFC fluorescence, 24 h | Potency, µM (top dose mostly 57.1 µM), inactives show at the top dose activity change, negative = cytotoxicity, most hits filed as cytotoxic | 0.12% of 150,000 active;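 note: potency is the fitted concentration of half-maximal effect; 0% = DMSO-treated cells and -100% = medium-only wells without cells; nearly all actives have a fitted effect of over 30% in size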
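Cytotoxicity counterscreen: after 24 h compound treatment of genome-edited SNCA-luciferase HEK-293 cells, live-cell protease substrate GF-AFC read by fluorescence after 30 min; activity scaled between DMSO (0%) and medium-only (-100%), curves Hill-fitted.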
Starred values were filed as active, the others as inactive; i = inactive; ? = inconclusive; nt = no result shown; ! = not active in a repeat; [ ] = remark or other dose. Unless noted, calls come from the whole dose curve; as a rule, active = well fitted curve in the direction sought with a large enough effect; inconclusive = small, poorly fitted or top-dose-only effect, or another doubt; inactive = no such curve, though single readings can be large; an effect the other way counts as inactive or inconclusive.

SMILES	SNCA expr inhib	IP6K1 inhibitor	KDM5B inh	SNCA viab count
CN1CCN(c2ccc(-c3noc([C@@H]4CCCN4CCCc4ccccc4)n3)cn2)CC1	9%[87.6 µM]	11	32µM*	8%[87.6 µM]
N#Cc1ccccc1CN1CCN(c2nccc(CCC(F)(F)F)n2)CC1	-16%	11	i	8%
NC(=O)c1nc(CNC(=O)[C@H]2CCC[C@H](O)C2)no1	-9%	5	i	2%
Cc1cc(C(=O)NCC(F)(F)F)c2c(C3CCCN3)noc2n1 (configuration not stated)	15%	0	50µM*	2%
CN(C)C[C@@H]1CN(C2CCOCC2)C[C@H]1NC(=O)c1cc2ccccc2[nH]1	1%	23	28µM*	-9%
N#Cc1ccnc(N2CCN(C(=O)Nc3ccc(F)cc3)CC2)c1	nt	nt	i	nt
Cc1noc(-c2cccn3c(CNC(=O)c4ccccc4)nnc23)n1	4%	-6	28µM*	0%
COc1ccc(CCNC(=O)c2ccc3nnc(-c4cc(C(F)(F)F)cc(C(F)(F)F)c4)n3c2)cc1	?	-9	nt	-22%
O=C(c1cnsn1)N1CCc2c(cc(-c3cccc(F)c3)c(=O)n2CCN2CCCCC2)C1	29%	22	?	6%
CCNC(=O)c1ccc2c(c1)C1(CCN(CC3CC3)C1)CN2Cc1ccccc1 (configuration not stated)	2%[87.6 µM]	11	35µM*	-6%[87.6 µM]
CC(=O)NC1(C)CCN(Cc2cnc(-c3ccccc3OCc3ccccc3)s2)CC1	0%[87.6 µM]	-9	40µM*	-9%[87.6 µM]
CCc1noc(-c2cccn3c(CNC(=O)c4cccc(N(C)C)c4)nnc23)n1	21%	9	i	-16%
Cc1ccc2[nH]c(=O)c(CCC(=O)O)cc2c1	27%	-3	?	-3%
COc1ccccc1CC(=O)NC1CCN(c2cc(-c3ccccc3)[nH]n2)C1 (configuration not stated)	20%	2	16µM*	-5%
CCc1noc(-c2ccn3c(CNC(=O)Cc4ccccc4OC)nnc3c2)n1	-8%	1	?	2%
Cn1ncc2c(C(=O)NC3CCC3)cc(-c3cccc(F)c3)nc21	nt	31	nt	nt
CCOc1ccc2c(n1)CCN(C(=O)c1sccc1C)C2	-14%	-15	?	-2%[12.5 µM]
O=C(Cc1ccc(Cl)cc1)N1CCN(c2nnc3ccccn23)CC1	-7%	25	25µM*	3%
COc1ccc(CNC(=O)N2CCC(Cc3nc(-c4ccncc4)n[nH]3)C2)cc1 (configuration not stated)	-17%	3	i	5%
COc1ccc(C(=O)N[C@@H]2CN(c3ncccn3)C[C@H]2CN(C)C)c(OC)n1	1%	16	25µM*	-7%
O=C(c1cccs1)N1CC[C@@H]2COCCN(Cc3cccnc3)[C@@H]2C1	0%	13	i	-13%
N#CC1CCN(C(=O)C2CCCN2C(=O)c2cccc(-c3ccccn3)c2)CC1 (configuration not stated)	12%	4	nt	-5%
Cc1nn(-c2ccccc2)nc1C(=O)N[C@H](C)c1onc(-c2ccc(F)cc2)c1C(=O)O	6%	9	32µM*	0%
CC12CC3CC(C)(C1)CC(N)(C3)C2	5%	25	i	2%
O=C(NC1CCCC1)N1CC(Oc2ccccc2-c2nc(-c3ccccc3)no2)C1	?	-3	28µM*	-29%
SMILES	SNCA expr inhib	IP6K1 inhibitor	KDM5B inh	SNCA viab count
COc1ccc(CNc2ccnc(-c3ccc4c(c3)OCO4)n2)c(OC)c1	37%	nt	nt	-16%
CCC1CCCCN1CCNC(=O)c1cc2c(s1)CN(C1CCCC1)C2 (configuration not stated)	35%	25	14µM*	4%
C#CCNC(=O)C1CCN(c2nccc(Nc3ccccc3OC)n2)CC1	-20%[87.6 µM]	13	nt	-13%[87.6 µM]
CC(C)c1nccn1CCCNC(=O)c1ccc(NC2CCC(O)CC2)nc1 (configuration not stated)	7%	2	28µM*	1%
CNC(=O)c1cccc2c1CCN2C(=O)Nc1ccc(F)cc1	?	-5	i	-5%
O=C(CCC1CCN(c2cc(NC3CC3)ncn2)CC1)Nc1ccccc1	?	15	i	11%
CC(=O)Nc1ccc(Nc2ncnc3c2cnn3C)cc1	241%	-3	i	8%
CCNC(=O)c1ccc2c(c1)C1(CCCN(C)C1)CN2C (configuration not stated)	-27%[87.6 µM]	-10	32µM*	0%[87.6 µM]
COc1cc(NC(=O)Cn2c(C)cc3ccccc3c2=O)cc(OC)c1OC	-14%	-16	?	-7%
COc1ccc(-c2ccc3nnc(CNC(=O)c4ccccc4F)n3n2)cc1	11%	-4	28µM*	-4%
Cn1cccc1CN1CCC2CC(=O)NCCC2C1 (configuration not stated)	1%[87.6 µM]	1	100µM*	4%[87.6 µM]
O=C(O)c1ccc2oc(=O)n(Cc3ccccc3)c2c1	11%	-7	i	-7%
Cc1ccn2c(C(=O)N3CCCn4nc(C(O)CO)cc4C3)nnc2n1 (configuration not stated)	9%	24	32µM*	-4%
O=C(CCc1ccccc1)NCc1nnc2ccc(-c3ccccc3)nn12	19%	3	28µM*	-4%
C[S+](=O)([O-])N1CCC(Cn2ccc3c(N4CCOCC4)nc(-c4cccc5[nH]ncc45)cc32)CC1	-1%	-11	13µM*	-8%
COc1ccc(-n2c(-c3ccc(Cl)cc3)cc3c2CC(C)(C)CC3=O)c(OC)c1	?	-6	?	-4%
O=C(NCc1cccc(Cl)c1)C1CCCN1C(=O)c1cccc(-c2cccnc2)c1 (configuration not stated)	nt	-7	nt	nt
CC(=O)N1CCN(C(=O)C2CCCN(c3nc4ncccc4o3)C2)CC1 (configuration not stated)	10%[87.6 µM]	-8	?	-7%[87.6 µM]
Cc1ccccc1-c1ncc2c(n1)OCCN(c1ccccc1)C2=O	10%[87.6 µM]	-18	i	-3%[87.6 µM]
COc1ccc(-c2ccc3c(n2)CN(Cc2ccc(F)cc2)C(=O)CO3)cc1	?	-3	22µM*	?
Cc1ccc(C)c(-c2cc3c(=O)n(CCNC(=O)c4cccc(N(C)C)c4)ccn3n2)c1	?	7	32µM*	?
COc1ccc(-c2ccc(C(=O)NCc3ccc(F)cc3)c(Cl)c2)nn1	nt	1	nt	nt
COc1cccc(-c2ccnc(-c3nnc(C)n3C3CCCCC3)c2)c1	20%[87.6 µM]	14	i	-5%[87.6 µM]
CCN(Cc1noc(CC(C)C)n1)C(=O)c1cnc(-c2ccccn2)[nH]c1=O	-12%	9	7.9µM*	-17%
COCC(=O)NC[C@H]1CCN(Cc2ccc(Cl)cc2)C[C@H]1N(C)C	10%	12	i	0%[12.5 µM]
